40 compounds from PubChem BioAssay (NCI) can be followed below.

Molecules are shown by their SMILES. The panel holds about 83,000 compounds, 20% with a hit somewhere; the sample as a whole holds those more often.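 Testing used 96-well plates and a 48-hour single-concentration exposure. Example: -40 means 40% of the starting cells died.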 Active and inactive are the calls of the source. The calls were made as follows: active = growth percent below 10; inactive = the rest.

In this test the test system is MDA-MB-468 breast. The experiment in a line: NCI-60 one-dose screen, 48 h (100 = growth as untreated, 0 = no growth, -100 = all killed). Conditions: 10 µM unless noted.
On to `Cc1[nH]c(C(=O)Nc2ccccc2OCc2cccc(C(=O)NC3CCNC3)c2)c(Cl)c1Cl` (stereo not given), for which the growth was 22% (inactive).

Take `Cc1cc(C)c2c(N)c3cccc(C)c3nc2n1`: the growth was -54.4% (active).

Take `CC1(C)C(=NO)C(C)(C)C1=NO`: the growth is 103% (inactive).

Take `Cn1ccnc1C(=O)/C=C/c1ccc(C(=O)Nc2ccc(F)cc2)cc1`: the growth is 14.9% (inactive).

On to `CCC(CC)N1C(=O)/C(=c2\sc3n(c2=O)NC2C(N=3)N(CC)C(=O)N2CC)c2ccccc21` (stereo not given), for which the growth was 79.9% (inactive).

Turning to `Clc1ccc(-c2csc(N/N=C/c3nc4ccccc4n3C3CC3)n2)cc1`, the growth is 90.1% (inactive).

As for `COc1ccc(-c2nc(-c3ccccn3)c(-c3ccccn3)n2CC(C)C)cc1OC1CCCC1`, the growth is -10.7% (active).

In the case of `O=C(O)c1ccc(-n2cc(/C=N/Nc3ccccc3)c(-c3ccc(F)cc3F)n2)cc1`, the growth is 89.3% (inactive).

On to `COC(=O)[C@H](Cc1ccccc1)NC(=O)[C@@H](OC)[C@@H]1Cc2cc3cc(OC4CC(OC5CC(O)C(O)C(C)O5)C(O)C(C)O4)c(C)c(O)c3c(O)c2C(=O)[C@H]1OC1CC(OC2CC(OC3CC(C)(O)C(O)C(C)O3)C(O)C(C)O2)C(O)C(C)O1` (stereo not given in full), for which the growth was -36.7% (active).

On to `O=C(CCc1nnc2sc(OCc3ccccc3)nn12)c1nc2ccc([N+](=O)[O-])cc2[nH]1`, for which the growth is 109% (inactive).

Regarding `C/C(=N\Nc1ccc2ccccc2n1)c1ccccn1`, the growth was -36.1% (active).

For `O=C(/C=C/c1ccc(Br)cc1)c1ccccc1`, the growth is 96.3% (inactive).

For `CCOC(=O)Nc1cccc(-n2cnc3cc(-c4ccc(O)cc4)ccc32)c1`, the growth is 20.4% (inactive).

Consider `CCN1C(=O)N(CC)C2Nn3c(s/c(=C\c4ccccc4Br)c3=O)=NC21` (stereo not given), for which the growth is 12.3% (inactive).

Consider `CC(C)CCC[C@@H](C)[C@H]1CCC2C3=CCC4C(=O)C=CC(=O)C4C3CC[C@@]21C` (stereo not given in full), for which the growth was 2.69% (active).

In the case of `O=S(=O)(NCCNc1cc(-c2cn(-c3ccccc3)nc2-c2ccccc2)ccn1)c1cccc2ccccc12`, the growth was 36.6% (inactive).

For the compound `O=C1CCc2c(sc3[nH]c(=S)n(-c4cc(C(F)(F)F)cc(C(F)(F)F)c4)c(=O)c23)C1`, the growth was -14.2% (active).

With `CCOC(=O)c1sc2ncnc(Nc3ccc(NC(=O)Nc4ccc(Cl)cc4)cc3)c2c1C`, the growth was 68.9% (inactive).

For the compound `O=C(/C=C/c1ccc(O)c(O)c1)N1CCN(c2ccc(Cl)cc2)CC1`, the growth is 39.7% (inactive).

As to `N#CCCN1C/C(=C/c2ccc(Cl)cc2)C(=O)/C(=C/c2ccc(Cl)cc2)C1`, the growth is -66.5% (active).

`COc1cc(-c2nc(C(=O)NCC(=O)NO)nn2-c2ccc(Cl)cc2)cc(OC)c1OC`: the growth is 112% (inactive).

With `O=c1c2ccccc2[nH]n1Cc1ccc2c(c1)OCO2`, the growth was 94.5% (inactive).

On to `O=P(O)(O)C(O)(Cc1cccnc1)P(=O)(O)O`, for which the growth is 80.6% (inactive).

With `COc1ccc2nc3cc(Cl)ccc3c(Nc3ccc(O)cc3)c2c1`, the growth was 46% (inactive).

As to `COc1ccc(Nc2[nH]n3c(=O)cc(C)nc3c2C(N)=O)c(OC)c1`, the growth was 97.3% (inactive).

Take `O=C(CNc1ncco1)Nc1ccc(S(=O)(=O)c2ccc(NC(=O)CNc3ncco3)cc2)cc1`: the growth is -61.7% (active).

On to `c1coc([C@@H]2C[C@@H]3Cc4ccc5ccccc5c4N2O3)c1`, for which the growth was 89.7% (inactive).

Take `O=C1Cc2c(sc3c(F)cccc23)C(c2ccccc2[N+](=O)[O-])N1` (stereo not given): the growth is 86.9% (inactive).

Regarding `O=C(Nc1ccc(-n2cc(-c3ccncc3)c(-c3ccc(O)c(Cl)c3)n2)cc1)Nc1cc(C(F)(F)F)cc(C(F)(F)F)c1`, the growth is 37.1% (inactive).

Turning to `O=C(O)C1[S][Sb]([CH](C(=O)O)[CH](C(=O)O)[Sb]2[S]C(C(=O)O)C(C(=O)O)[S]2)[S]C1C(=O)O` (stereo not given), the growth was 81.6% (inactive).

Regarding `CCCCCCCCCCCCCCCC(N)c1ccccc1` (stereo not given), the growth is -82.2% (active).

Consider `Cc1ccc(Nc2ccc(Nc3ccc(C)cc3S(=O)(=O)O)c3c2C(=O)c2ccccc2C3=O)c(S(=O)(=O)O)c1`, for which the growth is 104% (inactive).

In the case of `CCN1c2ccccc2C(Cl)(c2ccc(N(C)C)cc2)c2ccccc21`, the growth was 86.6% (inactive).

For `Nc1cc2ccccc2c(O)c1O`, the growth was -3.32% (active).

Regarding `CCN(Cc1ccc(CN(CC)C(=O)C(Br)Br)cc1)C(=O)C(Br)Br`, the growth was 17.6% (inactive).

Consider `O=C(OCc1ccc2c(Cl)cc(Cl)c(O)c2n1)n1cncn1`, for which the growth is 14% (inactive).

Turning to `Nc1nc(N)c2c(n1)NC(c1ccc3c(c1)OCO3)CC(c1cccc(Nc3ccncc3)c1)=N2` (stereo not given), the growth is 62.7% (inactive).

Turning to `C[C@@H](C[C@H](CCOCc1cccnc1)c1ccccc1)c1cc2ccccc2o1`, the growth was 99.5% (inactive).

Regarding `CCN(CC)CCN1CNC(=S)NC1`, the growth was 99.7% (inactive).

Consider `O=C(CSc1cc[n+](CCCCO)c2ccccc12)n1ccc2ccccc21`, for which the growth is 108% (inactive).
